Screens from PubChem BioAssay.
A selection: hits, their analogues and other compounds. The true share with any hit is near 11%.
WT yeast gro inh: growth inhibition of WT strain, primary screen, mitochondrial fusion inhibitor project, WT and mutant strains, chemical genetic. mitochondrial fusion phenotypic screen. inhibition, % at 10 µM. 2.1% of 190,000 active. AID 1362, 2008; in the data active = inhibition above about 58%; tested in S. cerevisiae
Lmaj promast: Leishmania major promastigote growth inhibition, primary screen; Leishmania major promastigotes, resazurin fluorescence viability; 9% of 200,000 active; inhibition, % at 10 µM; in the data active = inhibition above about 50%;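 also: promastigotes grown with compound for 44 hours at 28 °C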
Ins promoter up: insulin promoter activators in MIN6 cells, imaging, high-content screening, mouse beta cells. MIN6 insulin promoter-GFP reporter; active compounds read high. z-score at 5 µM. 0.3% of 190,000 active;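 active = z-score above 3 at 5 µM with at least 500 cells counted in the well; inconclusive = wells under 500 cells, flagged as cytotoxic or low count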
INS promoter inh: inhibitors of insulin promoter-driven GFP, primary screen, imaging, TRM-6 cells (human fetal islet line), eGFP reporter, cell count. 0.9% of 130,000 active. inhibition, % at 2 µM. reporter expression induced with tamoxifen. AID 1273, 2008;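 active = inhibition above the mean plus 3 SD, with well images judged a real hit on visual review, cut at about 60% in these data, passing the limit was not always enough; inconclusive = inhibition over the cutoff but images rejected on review; inactive = inhibition not above the cutoff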
Autophagy mod: autophagy modulators in MEF cells, primary screen, imaging, high-content, MEF GFP-LC3 | MEF GFP-LC3 puncta imaging; test concentration mostly 10 µM | calls only at 10 µM (by protocol) | 0.98% of 190,000 active | AID 463193, 2010;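 active = percentage of spot-positive cells more than 3 SD above its plate mean, without a fluorescence outlier flag or 80% toxicity; inconclusive = no clear call, values can overlap the other calls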
Hits are given with their value; . = inactive; ? = inconclusive; / = not tested or not shown; + = active, no number.

SMILES	WT yeast gro inh	Lmaj promast	Ins promoter up	INS promoter inh	Autophagy mod
Cc1cc(C)n(C(=O)Cn2nc([N+](=O)[O-])c(Br)c2C)n1	.	.	.	.	.
Cc1ccc(NC(=S)N(Cc2cccs2)Cc2cc3cc(C)ccc3[nH]c2=O)cc1	.	79.1	/	.	.
Fc1ccc(NC(=S)N2CCCC2)cc1Cl	.	95	.	.	.
OCCNc1nc(Nc2ccccc2)nc2ccccc12	.	100	?	.	.
Cc1ccc(C)c(N2C(=O)c3ccc(C(=O)OCC(=O)c4c(N)n(C)c(=O)n(C)c4=O)cc3C2=O)c1	.	50.7	.	.	.
O=C(CSc1nnc(-c2ccc(OC(F)F)cc2)o1)NCc1cccs1	.	.	/	.	.
COc1ccccc1CN1CCSCC1	.	62.8	/	.	.
Fc1ccc(-c2nc3c(-c4ccc(Cl)cc4)cnn3cc2CCN2CCOCC2)cc1	.	.	.	/	.
Cc1ccc(C)c(S(=O)(=O)c2c(N)n(/N=C/c3ccco3)c3nc4ccccc4nc23)c1	.	94	.	/	.
NC(=O)CSc1nnc2ccc(-c3ccco3)nn12	.	.	.	68	.
CCC[N+](CC#Cc1ccccc1)(CCC)CC(=O)c1ccc(Cl)cc1	.	100	/	/	.
CCCSc1nc2c(cnn2-c2ccccc2)c(=O)[nH]1	.	.	.	.	.
CCn1c(C)c2c(C)nnc(C)c2c1C	.	.	.	.	.
Cc1cccc(C(=O)Oc2ccc(/C=N/NC(=O)Cc3ccc([N+](=O)[O-])cc3)cc2)c1	.	50.4	.	.	.
O=S(=O)(Nc1cc(Sc2cccc3cccnc23)c(O)c2ccccc12)c1ccc(F)cc1	.	100.4	?	.	.
CCOC(=O)C1(Cc2ccc(OC)cc2)CCN(C(=O)c2ccoc2C)CC1	.	.	.	/	.
CCc1ccc(OCC(=O)Nc2ccc(-c3nc4ccccc4o3)c(O)c2)cc1	.	.	.	.	.
CCc1cc2c(=O)c(-c3cscn3)coc2cc1O	69.0	.	.	/	.
O=C(C1CCC1)N1CCN(Cc2ccccc2)CC1	.	.	.	.	.
COc1ccc(CNC(=O)C2CC(c3cccc(OC)c3)=NO2)cc1 (configuration not stated)	.	.	.	73	.
Cc1ccc(S(=O)(=O)N(CC(=O)N2CCN(c3ccccc3F)CC2)C2CCCCC2)cc1	.	97	/	.	.
COc1ccc(-c2[nH]ncc2/C=C(/C#N)C(=O)NC2CCCCCC2)cc1	.	.	.	.	.
Cc1cc(OCCOCCN(C)CCO)cc(C)c1Cl	.	95	.	.	.
COc1ccc(N2CC(O)=C(c3nc(-c4ccc(F)cc4)cs3)C2=N)cc1OC	.	.	.	/	.
O=C(NN1CCN(Cc2ccccc2Cl)CC1)c1ccc(Cl)cc1	.	.	/	.	.
SMILES	WT yeast gro inh	Lmaj promast	Ins promoter up	INS promoter inh	Autophagy mod
Cc1ccc(C)c(NC(=O)c2ccccc2Sc2ccc([N+](=O)[O-])cc2Cl)c1	.	96	.	.	.
CCCc1nn(C)c(C(=O)Nc2ccc(C(C)(C)C)cc2)c1Cl	63	.	.	.	.
COc1cccc(-c2nc(N3CCCC3)c3ccccc3n2)c1O	/	/	.	/	/
COc1ccc(N2CC(C(=O)Nc3nnc(SCc4ccccn4)s3)CC2=O)cc1 (configuration not stated)	.	.	.	/	.
OCCNCCCCSc1ccc(Cl)cc1	.	96	.	/	.
CN(C)c1ccc(C2NCC(CCl)O2)cc1 (configuration not stated)	.	.	.	.	.
O=[N+]([O-])c1cccc(CNC2CCCCCC2)c1	.	86.2	.	/	.
COC(=O)c1ccc2c(=O)n(CC3CCCO3)c(SCC(=O)Nc3ccccc3Cl)nc2c1 (configuration not stated)	.	.	.	.	.
CCOc1ccc(NC(=O)CSc2nc3ccccc3c(=O)n2CCCC(=O)N2CCCC2)cc1	.	.	.	.	.
O=C1C2C3c4ccccc4C(c4ccccc43)C2C(=O)N1/N=C/c1cccc(O)c1 (configuration not stated)	.	97	.	.	.
Cc1ccc(C)c(NC(=O)COc2cccc3c2CCN(Cc2ccccc2C)C3=O)c1	.	.	.	/	.
CC(C)Cn1c(N)c(C(=O)COC(=O)c2cc(-c3ccco3)nc3ccccc23)c(=O)n(C)c1=O	.	77	.	.	.
Cc1ccc2cc(CN(CCN3CCCC3)C(=O)Nc3ccc(F)cc3)c(=O)[nH]c2c1C	.	73	.	.	.
CN(C(=S)Nc1ccc(Oc2ccccc2)cc1)c1ccc(O)cc1	.	.	.	.	.
